What was measured:
Assay in all cases: log2 ratio of Biotin-Ahx-Ub-VS probe labelling (fragment/DMSO); higher = less target engagement (more negative = stronger competition), active = hit call of the paper (q ≤ 0.05, log2 ratio ≤ -1)
Settings in all cases: compound concentration: 200 uM; treatment time: 3 h
[1] = target: USP34 (UniProt Q70CQ2)
In short: (§1)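 Labelling with Biotin-Ahx-Ub-VS (0.5 µM final, 1 h) followed a 3 h triplicate treatment of HEK293T lysate (495 µg per sample, Tris/CHAPS/IGEPAL buffer with protease inhibitors) with fragment at 200 µM or vehicle. Labelled DUBs were NeutrAvidin-enriched, digested with LysC and trypsin, and run by diaPASEF LC-MS/MS. The values, average log2 fragment/vehicle ratios by unpaired t-test, come from global-median-normalised Spectronaut label-free quantities. Proteins with ≥2 unique peptides were used.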

[2] = target: T1, USP36 (UniProt Q9P275)
T1 sequence (whole entry): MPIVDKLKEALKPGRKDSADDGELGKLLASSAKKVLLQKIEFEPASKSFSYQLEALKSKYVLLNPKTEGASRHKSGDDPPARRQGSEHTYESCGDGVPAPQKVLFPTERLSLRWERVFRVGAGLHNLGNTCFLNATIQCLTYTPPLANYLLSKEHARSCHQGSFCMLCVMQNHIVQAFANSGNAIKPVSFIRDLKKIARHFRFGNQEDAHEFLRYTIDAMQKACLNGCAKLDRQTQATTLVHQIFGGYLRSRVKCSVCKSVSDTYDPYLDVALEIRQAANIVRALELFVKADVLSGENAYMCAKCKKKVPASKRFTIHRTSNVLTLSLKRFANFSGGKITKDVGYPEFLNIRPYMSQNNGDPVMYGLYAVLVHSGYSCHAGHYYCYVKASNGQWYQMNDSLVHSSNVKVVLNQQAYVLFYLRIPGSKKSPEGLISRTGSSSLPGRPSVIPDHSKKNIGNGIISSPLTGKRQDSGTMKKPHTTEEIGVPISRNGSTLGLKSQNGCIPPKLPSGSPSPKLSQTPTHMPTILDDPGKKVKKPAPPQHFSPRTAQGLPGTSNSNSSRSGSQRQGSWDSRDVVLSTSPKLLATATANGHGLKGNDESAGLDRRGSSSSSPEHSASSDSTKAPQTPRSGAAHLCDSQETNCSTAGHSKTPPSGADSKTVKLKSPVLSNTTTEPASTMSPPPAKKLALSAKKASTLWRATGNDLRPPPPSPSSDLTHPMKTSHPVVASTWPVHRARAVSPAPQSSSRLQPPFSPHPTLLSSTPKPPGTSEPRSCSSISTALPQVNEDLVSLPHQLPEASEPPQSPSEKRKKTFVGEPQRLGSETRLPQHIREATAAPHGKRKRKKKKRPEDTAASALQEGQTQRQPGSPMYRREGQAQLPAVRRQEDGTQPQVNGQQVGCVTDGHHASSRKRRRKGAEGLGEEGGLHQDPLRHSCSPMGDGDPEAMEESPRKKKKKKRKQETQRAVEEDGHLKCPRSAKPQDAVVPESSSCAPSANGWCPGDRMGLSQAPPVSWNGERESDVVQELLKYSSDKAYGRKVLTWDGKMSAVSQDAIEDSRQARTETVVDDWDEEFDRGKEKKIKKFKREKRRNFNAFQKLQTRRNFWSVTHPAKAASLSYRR
In short: as §1

[3] = target: T2, USP38 (UniProt Q8NB14)
T2 sequence (whole entry): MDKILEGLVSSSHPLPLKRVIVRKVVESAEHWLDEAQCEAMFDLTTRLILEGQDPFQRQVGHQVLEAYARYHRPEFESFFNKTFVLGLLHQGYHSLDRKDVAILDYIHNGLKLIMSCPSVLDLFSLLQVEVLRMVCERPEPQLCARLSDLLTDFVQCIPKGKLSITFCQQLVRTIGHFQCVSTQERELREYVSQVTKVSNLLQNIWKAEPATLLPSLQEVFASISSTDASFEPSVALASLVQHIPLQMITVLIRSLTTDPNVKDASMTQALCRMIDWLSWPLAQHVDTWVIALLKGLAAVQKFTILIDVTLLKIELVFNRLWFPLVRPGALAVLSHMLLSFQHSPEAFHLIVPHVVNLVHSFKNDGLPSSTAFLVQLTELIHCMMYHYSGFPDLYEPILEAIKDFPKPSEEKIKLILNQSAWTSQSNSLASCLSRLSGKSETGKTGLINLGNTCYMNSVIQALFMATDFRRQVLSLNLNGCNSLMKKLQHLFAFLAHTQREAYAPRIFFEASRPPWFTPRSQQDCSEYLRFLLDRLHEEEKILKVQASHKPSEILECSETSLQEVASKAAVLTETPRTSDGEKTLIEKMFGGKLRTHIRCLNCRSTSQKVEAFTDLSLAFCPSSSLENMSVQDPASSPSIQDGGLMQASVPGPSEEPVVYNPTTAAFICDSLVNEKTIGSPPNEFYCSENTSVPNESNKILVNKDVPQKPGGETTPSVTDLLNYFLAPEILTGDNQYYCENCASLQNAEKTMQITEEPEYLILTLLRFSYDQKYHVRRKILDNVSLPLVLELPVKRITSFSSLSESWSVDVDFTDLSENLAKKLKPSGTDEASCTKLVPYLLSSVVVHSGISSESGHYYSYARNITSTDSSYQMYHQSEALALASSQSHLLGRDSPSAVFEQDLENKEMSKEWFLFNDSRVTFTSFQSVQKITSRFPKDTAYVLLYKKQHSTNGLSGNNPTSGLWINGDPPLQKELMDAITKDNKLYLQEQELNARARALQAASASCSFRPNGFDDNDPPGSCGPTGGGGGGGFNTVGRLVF
In short: as §1

[4] = target: T3, USP39 (UniProt Q53GS9)
T3 sequence (whole entry): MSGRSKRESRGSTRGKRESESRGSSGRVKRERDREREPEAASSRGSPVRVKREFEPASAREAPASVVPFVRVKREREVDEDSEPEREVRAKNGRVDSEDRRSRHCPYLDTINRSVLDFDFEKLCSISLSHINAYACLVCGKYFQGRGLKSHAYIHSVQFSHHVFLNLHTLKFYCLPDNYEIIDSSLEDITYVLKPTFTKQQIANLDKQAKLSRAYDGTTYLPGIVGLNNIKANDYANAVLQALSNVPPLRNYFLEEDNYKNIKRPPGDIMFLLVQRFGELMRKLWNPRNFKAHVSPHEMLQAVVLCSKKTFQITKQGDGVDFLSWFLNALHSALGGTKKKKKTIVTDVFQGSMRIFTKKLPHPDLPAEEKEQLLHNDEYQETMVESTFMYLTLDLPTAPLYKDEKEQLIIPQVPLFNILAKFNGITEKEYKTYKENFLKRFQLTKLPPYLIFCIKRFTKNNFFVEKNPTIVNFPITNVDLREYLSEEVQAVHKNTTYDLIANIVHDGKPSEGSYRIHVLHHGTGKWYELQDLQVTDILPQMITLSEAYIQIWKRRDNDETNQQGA
In short: as §1

[5] = target: T4, USP4 (UniProt Q13107)
T4 sequence (whole entry): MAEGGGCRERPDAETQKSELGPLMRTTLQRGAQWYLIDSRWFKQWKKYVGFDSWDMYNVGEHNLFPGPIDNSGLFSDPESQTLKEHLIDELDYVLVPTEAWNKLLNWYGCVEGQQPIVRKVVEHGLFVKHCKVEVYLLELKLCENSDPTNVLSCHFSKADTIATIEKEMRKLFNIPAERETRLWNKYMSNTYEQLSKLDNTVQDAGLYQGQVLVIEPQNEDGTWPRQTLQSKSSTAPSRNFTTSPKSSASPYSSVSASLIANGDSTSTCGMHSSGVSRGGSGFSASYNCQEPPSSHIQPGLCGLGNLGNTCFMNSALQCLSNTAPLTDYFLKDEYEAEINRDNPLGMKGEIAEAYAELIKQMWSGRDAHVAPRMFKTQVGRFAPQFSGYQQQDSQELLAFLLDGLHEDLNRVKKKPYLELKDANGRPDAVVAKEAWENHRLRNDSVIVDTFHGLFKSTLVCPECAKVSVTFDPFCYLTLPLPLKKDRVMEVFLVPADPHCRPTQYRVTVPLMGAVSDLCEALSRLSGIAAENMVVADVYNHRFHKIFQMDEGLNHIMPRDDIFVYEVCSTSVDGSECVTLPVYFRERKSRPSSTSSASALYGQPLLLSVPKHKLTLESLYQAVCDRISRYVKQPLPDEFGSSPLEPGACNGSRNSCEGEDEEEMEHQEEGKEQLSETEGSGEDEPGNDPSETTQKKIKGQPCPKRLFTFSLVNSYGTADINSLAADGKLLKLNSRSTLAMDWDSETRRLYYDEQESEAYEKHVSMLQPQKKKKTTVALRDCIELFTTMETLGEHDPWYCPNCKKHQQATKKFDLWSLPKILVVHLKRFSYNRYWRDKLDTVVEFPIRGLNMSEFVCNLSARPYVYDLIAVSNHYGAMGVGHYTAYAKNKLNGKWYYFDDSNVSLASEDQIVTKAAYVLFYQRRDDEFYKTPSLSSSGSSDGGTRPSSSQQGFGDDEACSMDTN
In short: as §1

Measured: log2 ratio of Biotin-Ahx-Ub-VS probe labelling

Sequence of USP34 (Q70CQ2 whole entry, the tested form may be a part): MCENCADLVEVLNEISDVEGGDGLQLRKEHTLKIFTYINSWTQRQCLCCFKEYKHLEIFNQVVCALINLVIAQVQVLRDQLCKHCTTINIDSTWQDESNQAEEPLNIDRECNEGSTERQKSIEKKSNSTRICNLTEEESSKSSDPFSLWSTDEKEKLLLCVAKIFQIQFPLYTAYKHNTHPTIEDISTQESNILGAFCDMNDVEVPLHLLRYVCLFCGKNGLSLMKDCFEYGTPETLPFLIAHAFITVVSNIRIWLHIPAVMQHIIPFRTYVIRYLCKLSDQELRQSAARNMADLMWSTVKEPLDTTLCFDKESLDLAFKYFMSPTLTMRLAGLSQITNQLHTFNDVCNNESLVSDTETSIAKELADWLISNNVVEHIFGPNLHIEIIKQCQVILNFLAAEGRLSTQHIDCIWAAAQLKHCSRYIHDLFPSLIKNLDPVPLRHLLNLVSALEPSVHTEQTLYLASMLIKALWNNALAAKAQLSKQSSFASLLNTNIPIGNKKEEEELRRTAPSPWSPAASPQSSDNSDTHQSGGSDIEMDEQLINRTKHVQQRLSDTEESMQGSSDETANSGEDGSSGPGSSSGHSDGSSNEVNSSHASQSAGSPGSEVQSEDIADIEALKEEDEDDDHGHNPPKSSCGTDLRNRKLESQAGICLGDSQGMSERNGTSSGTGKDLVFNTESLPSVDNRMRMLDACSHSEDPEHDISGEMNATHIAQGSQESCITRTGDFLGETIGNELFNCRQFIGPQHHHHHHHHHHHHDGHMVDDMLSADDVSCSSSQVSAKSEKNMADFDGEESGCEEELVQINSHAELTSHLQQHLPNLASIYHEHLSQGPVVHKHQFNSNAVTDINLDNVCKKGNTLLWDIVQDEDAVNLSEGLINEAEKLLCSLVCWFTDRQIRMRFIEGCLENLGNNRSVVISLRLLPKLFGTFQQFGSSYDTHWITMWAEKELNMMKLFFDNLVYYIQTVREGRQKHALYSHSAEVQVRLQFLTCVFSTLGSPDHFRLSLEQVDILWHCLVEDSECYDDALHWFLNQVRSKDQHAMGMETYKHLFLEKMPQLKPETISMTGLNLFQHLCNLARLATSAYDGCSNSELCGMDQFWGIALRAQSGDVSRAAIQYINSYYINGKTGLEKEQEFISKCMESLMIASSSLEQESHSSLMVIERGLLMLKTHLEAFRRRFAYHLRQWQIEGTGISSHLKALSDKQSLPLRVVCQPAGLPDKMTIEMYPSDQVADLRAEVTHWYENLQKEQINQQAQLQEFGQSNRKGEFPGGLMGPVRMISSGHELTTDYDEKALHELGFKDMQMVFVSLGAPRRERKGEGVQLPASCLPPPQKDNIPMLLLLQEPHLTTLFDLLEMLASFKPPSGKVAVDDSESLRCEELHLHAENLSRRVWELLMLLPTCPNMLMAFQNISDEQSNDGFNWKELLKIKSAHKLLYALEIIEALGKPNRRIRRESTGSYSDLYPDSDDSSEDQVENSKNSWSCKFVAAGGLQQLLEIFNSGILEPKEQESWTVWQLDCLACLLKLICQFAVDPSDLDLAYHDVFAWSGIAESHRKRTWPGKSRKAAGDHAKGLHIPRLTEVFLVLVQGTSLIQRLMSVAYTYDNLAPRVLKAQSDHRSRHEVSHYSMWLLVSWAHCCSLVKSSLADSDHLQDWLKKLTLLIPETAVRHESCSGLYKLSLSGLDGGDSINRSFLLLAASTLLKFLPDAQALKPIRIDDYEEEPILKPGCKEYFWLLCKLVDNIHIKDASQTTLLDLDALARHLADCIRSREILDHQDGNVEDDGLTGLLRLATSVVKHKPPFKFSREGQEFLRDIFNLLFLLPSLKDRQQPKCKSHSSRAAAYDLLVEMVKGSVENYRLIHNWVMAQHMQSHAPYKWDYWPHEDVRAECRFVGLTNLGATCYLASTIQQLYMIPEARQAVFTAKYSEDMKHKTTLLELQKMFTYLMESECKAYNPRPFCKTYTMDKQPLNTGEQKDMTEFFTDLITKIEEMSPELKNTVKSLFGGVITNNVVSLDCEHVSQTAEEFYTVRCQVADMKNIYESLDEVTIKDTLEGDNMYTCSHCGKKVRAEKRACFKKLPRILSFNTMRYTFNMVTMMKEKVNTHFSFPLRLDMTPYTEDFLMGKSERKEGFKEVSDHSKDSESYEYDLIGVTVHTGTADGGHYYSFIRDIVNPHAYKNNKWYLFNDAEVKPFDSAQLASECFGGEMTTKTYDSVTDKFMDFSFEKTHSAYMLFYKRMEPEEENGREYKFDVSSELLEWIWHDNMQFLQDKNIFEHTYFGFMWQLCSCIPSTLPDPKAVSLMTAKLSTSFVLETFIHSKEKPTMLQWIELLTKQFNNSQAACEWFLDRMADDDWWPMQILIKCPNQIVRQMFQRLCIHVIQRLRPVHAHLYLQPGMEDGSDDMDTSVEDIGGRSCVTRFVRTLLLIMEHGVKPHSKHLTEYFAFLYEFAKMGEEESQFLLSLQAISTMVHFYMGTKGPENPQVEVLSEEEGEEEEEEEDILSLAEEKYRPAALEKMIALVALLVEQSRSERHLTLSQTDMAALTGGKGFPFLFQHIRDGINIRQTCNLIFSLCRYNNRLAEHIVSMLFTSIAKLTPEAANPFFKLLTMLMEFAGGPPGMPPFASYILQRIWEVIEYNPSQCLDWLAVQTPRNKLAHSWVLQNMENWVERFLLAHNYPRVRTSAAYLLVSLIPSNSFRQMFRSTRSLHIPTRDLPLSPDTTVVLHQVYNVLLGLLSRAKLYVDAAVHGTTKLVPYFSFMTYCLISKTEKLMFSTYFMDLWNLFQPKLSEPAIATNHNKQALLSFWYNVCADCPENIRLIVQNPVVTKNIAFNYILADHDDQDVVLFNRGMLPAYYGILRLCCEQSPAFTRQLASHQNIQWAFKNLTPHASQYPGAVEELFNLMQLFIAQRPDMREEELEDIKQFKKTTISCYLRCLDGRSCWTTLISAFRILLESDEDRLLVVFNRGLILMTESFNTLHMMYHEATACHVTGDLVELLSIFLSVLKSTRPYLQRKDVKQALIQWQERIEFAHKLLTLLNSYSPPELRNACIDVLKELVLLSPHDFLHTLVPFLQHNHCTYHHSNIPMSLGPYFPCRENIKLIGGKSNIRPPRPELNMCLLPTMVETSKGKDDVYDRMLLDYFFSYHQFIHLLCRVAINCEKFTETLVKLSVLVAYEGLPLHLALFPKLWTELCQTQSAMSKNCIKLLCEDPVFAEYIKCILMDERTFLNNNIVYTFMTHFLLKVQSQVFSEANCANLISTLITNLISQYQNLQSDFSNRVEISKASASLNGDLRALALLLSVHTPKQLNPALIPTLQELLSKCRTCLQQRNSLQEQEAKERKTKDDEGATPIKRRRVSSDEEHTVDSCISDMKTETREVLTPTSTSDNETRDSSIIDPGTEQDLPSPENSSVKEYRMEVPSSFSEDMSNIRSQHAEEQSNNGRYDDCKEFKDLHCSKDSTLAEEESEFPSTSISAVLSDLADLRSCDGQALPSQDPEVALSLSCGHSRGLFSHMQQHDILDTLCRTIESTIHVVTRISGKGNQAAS

O=C(CCl)N(C1CCCC1)C1CCS(=O)(=O)C1 (stereo not given)
inactive: [1] -0.0865 | [2] -0.298 | [3] -0.0626 | [4] 0.151 | [5] 0.0894

— the supplement of paper PMC11732987, “Enantioselective OTUD7B fragment discovery through chemoproteomics screening and high-throughput optimisation” (Communications Chemistry, 2025)
